For 66 molecules, INHIBITION results are on record in ChEMBL document CHEMBL4513216, “Probing the Open Global Health Chemical Diversity Library for Multistage-Active Starting Points for Next-Generation Antimalarials” (ACS Infect Dis, 2020).

Hit rate of the full screen: of about 68,000 compounds, about 2,700 (4%) showed an effect of 50% or more. The sample holds strong results, similar compounds and a random draw of the others, so the mix is not that of the screen.

For the assay, the system named is Plasmodium berghei. In words: Screen against P. berghei liver stage (PbLuc), transformed with Luciferase, at 2uM. The format is functional, HepG2. As to conditions: tested at 2 uM.
`CCCc1cc(=O)[nH]c(-c2cccc(CN3CCN4CCCC4C3)c2)n1` (stereo unspecified): the INHIBITION is on record as -19.98%. The result for `Cc1cn2c(=O)c(-c3ccnc(N(C)C4CCCCC4)n3)cnc2s1` reads -35.83%; that for `Cc1ccccc1N1CCN(c2ccncn2)C(C)C1` (stereo unspecified), -90.79%; that for `Cc1csc(C2CCCN(C(=O)c3cnn4ccc(C)nc34)C2)n1` (stereo unspecified), 14.96%. Next, `COc1ccc(CC(C)(O)CNC(=O)NCc2cccs2)cc1` (stereo unspecified): 45.62%. The result for `CCc1nnc2n1CCN(Cc1csc(-c3cnn(C)c3)n1)C2` reads -4.69%; that for `CC(OCC1CC1)C(=O)N1CCCN(c2nc3ccccc3[nH]2)CC1` (stereo unspecified), -38.2%. As for `Cc1ccc(C(=O)N2CCN(C(=O)C(C)n3ccnc3)CC2)cc1F` (stereo unspecified), the INHIBITION is given as 38.65%. With `CC(C)Nc1ncnc2c1CCN(C(=O)Cc1ccccn1)CC2`, the INHIBITION is reported as 14.23%.

Turning to `Nc1nnc(Cn2nnc(-c3ccccc3F)n2)s1`, the INHIBITION came out at 39.58%. The result for `O=C(NCCc1cccs1)[C@]12COC[C@H]1CN(C1CCOCC1)C2` reads 17.24%; that for `COc1ccc(CC(=O)NCC(O)c2sccc2C)cc1OC` (stereo unspecified), 55.52%; that for `CN(CC(=O)NC(Cc1ccsc1)c1cccnc1)Cc1cccnc1` (stereo unspecified), -37.25%. Turning to `O=C([C@@H]1CCO[C@@H]2CCN(CC3CC3)C[C@H]21)N1CCCCO1`, the INHIBITION came out at 57.07%. Next, `O=C(Cc1ccccc1)N1CCC2(CC(=O)N(c3ccsc3)C2)C1` (stereo unspecified): -54.51%; `CS(=O)(=O)Cc1ccc(CNC(=O)N2CCC(C(N)=O)C2)cc1` (stereo unspecified): 31%; `Cc1[nH]c2cc(C3CCN(C(=O)c4ccccn4)CC3)nn2c(=O)c1C`: 9.9%. As to `C[C@@H]1CN(Cc2ccco2)CCN1C(=O)Cc1ccccc1F`, the INHIBITION is 50.68%. As to `CCOc1ncnc2c1CCN(S(=O)(=O)CC)CC2`, the INHIBITION is given as 8.41%. Next, `CN(C)S(=O)(=O)N1CCOC(c2cccc(-c3cncnc3)n2)C1` (stereo unspecified): -12.93%; `Cc1ccc(C)n1-c1ccc(C(=O)NCCNc2ncccn2)cc1`: 1.61%. Next, `Cc1cc(CN(C)C(=O)C(c2cccnc2)N2CCOCC2)n[nH]1` (stereo unspecified): 39.92%; `Cc1cccc(CN2CC[C@H]3[C@H]2CCN3C(=O)c2cnn(C)c2)n1`: 51.4%; `CN1C(=O)CCC12CCC(NC(=O)NCc1cccnc1)CC2` (stereo unspecified): -14.64%.

Take `CCCC(C)NCc1cnc(-c2cccc(C)c2)nc1` (stereo unspecified): the INHIBITION is reported as 56.47%. As to `CCC1CN(CC(=O)NCCOC)CCO1` (stereo unspecified), the INHIBITION is 36.09%.

`O=C(NCCc1ccccc1Cl)NCC1(O)CCSC1` (stereo unspecified): the INHIBITION is -41.73%. Next, `CCS(=O)(=O)c1ncc(CN(C)Cc2ccccc2OC)n1CCOC`: 60.74%; `O=C(C1CNCCO1)N1CCC(c2cc(N3CCCC3)ncn2)CC1` (stereo unspecified): 37.15%; `Cn1ncc2c1CCCN(C(=O)C1CCC1)C2`: 7.46%.

In the case of `Cc1nc(-c2ccccc2)n(CC(=O)NC(C)C2CC2)n1` (stereo unspecified), the INHIBITION was determined as 32.56%. The result for `Cc1cccc2nc(CNC(=O)N3CCC(OCC4CC4)CC3)cn12` reads 38.2%; that for `Cc1nc(C(=O)N2CC[C@@]3(C[C@@H](NS(C)(=O)=O)CCO3)C2)cs1`, 68.95%; that for `O=C1N(c2ccsc2)CCC12CCCN(CC1CC1)C2` (stereo unspecified), 7.77%.

Turning to `CCn1nc(C)c2c1cnn2CCNS(C)(=O)=O`, the INHIBITION was 15.46%. As for `O=C1CC2(CCN(Cc3cccnc3)C2)CN1c1cccc(F)c1` (stereo unspecified), the INHIBITION is given as 38.49%.

As for `CCn1ncc(CN2CCc3c(nc(-c4cccnc4)[nH]c3=O)C2)c1C`, the INHIBITION was 54.82%. As to `CCOCCCNC(=O)C1(C)CCC(=O)N1Cc1ccccc1F` (stereo unspecified), the INHIBITION is listed as 15.96%. Next, `COCCCNC1CCCN(c2ccc(C)nn2)C1` (stereo unspecified): -73.41%; `CCC(NC1CCCC1)c1ccc(S(C)(=O)=O)cc1` (stereo unspecified): 58.65%; `O=C(c1ccccc1)N1CCOC2(CCN(Cc3cccs3)CC2)C1`: 20.51%. Next, `Cc1cccc(C(=O)N2CCCC[C@]3(C)NC(=O)CCC[C@H]23)n1`: 49.48%. As for `Cc1n[nH]c(C2CN(C(=O)c3ccc4c(c3)CCCC4)CCO2)n1` (stereo unspecified), the INHIBITION is listed as -1.87%. Regarding `Cc1nccn1-c1ccccc1CNC(=O)c1cn(CCN)nn1`, the INHIBITION is listed as -27.6%. Turning to `Cc1nc(C)n(C2CCCN(C(=O)c3csc(C)n3)C2)n1` (stereo unspecified), the INHIBITION came out at -47.87%. Next, `CCNc1ncc(C(=O)NCc2csc(-c3ncccn3)n2)cn1`: -27.47%.

On to `Cc1cnc(N2Cc3cnn(Cc4ccc(F)cc4)c3C2)nc1N(C)C`, for which the INHIBITION is recorded as 41.78%. Next, `COc1cccc2c(=O)n(C3CCNCC3)cnc12`: 24.6%; `COC(=O)COc1cc(NCc2c(C)noc2C)c(Cl)cc1C`: -55.9%. The result for `O=C(CCc1cc(Cl)no1)N1CCC(c2cc3ncccc3cn2)CC1` reads 15.72%. The result for `COc1cc2c(cc1-c1nc3c(cnn3C(C)C3CC3)[nH]1)OCO2` (stereo unspecified) reads 67.28%; that for `CC(C(=O)N1CCC(Nc2cccnn2)CC1)n1cccn1` (stereo unspecified), 9.17%.

Turning to `CC(C)N(CCCNC(=O)C1CCCN(C(N)=O)C1)S(C)(=O)=O` (stereo unspecified), the INHIBITION was 26.18%. `CCc1cc(C(=O)N[C@H]2CN(CCS(C)(=O)=O)C[C@@H]2C2CC2)[nH]n1`: the INHIBITION is recorded as -90.7%. As to `CCOCC(=O)N1C[C@H]2CN(CC3CC3)C(=O)[C@H]2C1`, the INHIBITION is recorded as -3.65%.

With `CCN(CC)C(=O)[C@@H]1C[C@@H](N)CN1C(=O)c1cc2c([nH]c1=O)CCC2`, the INHIBITION is given as 56.16%. `c1ccc(CN2CCCC2Cn2cncn2)nc1` (stereo unspecified): the INHIBITION is on record as 23.11%. On to `Fc1ccc(C(CNc2ccncn2)N2CCCC2)cc1` (stereo unspecified), for which the INHIBITION amounted to 30.93%. `Cn1ccnc1CNC1CCCN(Cc2noc(C3CC3)n2)C1` (stereo unspecified): the INHIBITION came to 50.32%. On to `NCCO[C@H]1C[C@@H](O)C12CCN(C1Cc3ccccc3C1)CC2`, for which the INHIBITION is -17.86%. `COC(=O)c1cccn1C1CCN(C(=O)c2c(C)noc2C)CC1`: the INHIBITION was 39.92%.

With `CC(=O)Nc1ccc(/C=C/c2ncc(C(=O)O)s2)cc1`, the INHIBITION amounted to 69.71%.

Take `CCOCC(=O)N1C[C@@H](O)[C@H](NC(C)=O)C1`: the INHIBITION is on record as -24.98%. On to `NC(=O)NCC(=O)N1CCCC(c2nccn2Cc2ccncc2)C1` (stereo unspecified), for which the INHIBITION is 16.1%. Take `CC(C)(CNc1ccc(S(=O)(=O)C(F)F)cc1)N1CCOCC1`: the INHIBITION is listed as 5.02%. In the case of `CNC(=O)CCOC(=O)c1cccc(-n2ccc(C(F)(F)F)n2)c1`, the INHIBITION came out at 13.1%.
